Drawing on PubChem BioAssay AID504648 (National Center for Advancing Translational Sciences (NCATS), 2011), this text covers Potency for 95 molecules.

About 610 (0.16%) of roughly 390,000 compounds were called active. Where a call stands in place of a potency, no number is given. Another 4% or so got no clear call; they are omitted. The call rests on the fitted dose curve; in most records, active means well fitted inhibition curve with a large enough effect; inconclusive means small, poorly fitted or top-dose-only effect, or effect the other way, or another doubt; inactive means no such curve, though single readings can be large or run the other way. Many of the other results were omitted from the sample, so actives are more common in it than they were.
Potency means the concentration at half of the fitted maximal effect.

This assay in a line: Nrf2 qHTS screen for inhibitors: counterscreen for cytotoxicity. The following applies: A549 ARE-Fluc cells, CellTiter-Fluor viability, 18-24 h; series mostly up to 46 µM. An outline of the steps: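 Cytotoxicity counterscreen: CellTiter-Fluor fluorescence was measured in A549 ARE_Fluc cells after 18-24 h of compound exposure in a concentration series. The subsequent BugLite luminescent read reports ARE-luciferase activity.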
As to `Cc1cc(C)cc(NC(=O)CCS(=O)(=O)c2cc3c4c(c2)CCN4C(=O)CC3)c1`, the Potency entry was “inactive”.

As to `COc1ccc(C2CC(O)(c3ccccc3)Oc3cc(C)cc(C)c32)cc1` (stereo not given), the Potency result is “inactive”. The result for `Cc1cc(C)c(NC(=O)Cn2c(SCC(=O)NCc3ccccc3)nc3ccccc32)c(C)c1` reads “inactive”. The result for `CCOc1ccc(N=Cc2c(O)n(-c3cccc(C)n3)c(=O)c3ccccc23)cc1` reads 18.4 µM (active); that for `CCc1ccc(NC(=O)N2CCN(C(=O)c3nsc4ccccc34)CC2)cc1`, “inactive”; that for `Cc1ccc(S(=O)(=O)NC(N)=NCCC[C@@H](NC(=O)CNC(=O)c2ccccc2)C(=O)Nc2cc(C(F)(F)F)ccc2Cl)cc1`, “inactive”. `O=S(=O)(c1ccc2c(c1)OCCO2)N1CCN(S(=O)(=O)c2cc(F)ccc2F)CC1`: the Potency entry was “inactive”. Regarding `CC(C)c1ccc(/C=C/C(=O)NCCCN2CCOCC2)cc1`, the Potency result is “inactive”. The result for `C=CCCN(C(Cc1ccccc1)C(=O)OC)S(=O)(=O)c1cc(Br)ccc1Br` (stereo not given) reads “inactive”.

Regarding `Cc1ccc(-c2nc(SCc3ccc(Br)cc3)n3[nH]c(=O)cc3n2)cc1`, the Potency entry is “inactive”. The result for `COc1ccc2c(Sc3ccc(C)cc3)c(C(=O)NC(C)c3ccccc3)[nH]c2c1` (stereo not given) reads “inactive”. The result for `O=C(CNC(=O)c1ccccc1)OC(C(=O)Nc1cc([N+](=O)[O-])ccc1F)c1ccccc1` (stereo not given) reads “inactive”. The result for `CN(C)Cc1cn(-c2ccccc2)nc1-c1ccccc1` reads “inactive”. Consider `Oc1ccc(Cl)cc1C1C=C(c2ccc3c(c2)OCO3)NC(c2ccc(F)c(Br)c2)N1` (stereo not given), for which the Potency result was “inactive”. The result for `COc1cccc(C2CC(c3ccccc3)=NN2S(=O)(=O)c2ccccc2)c1OC` (stereo not given) reads “inactive”; that for `Cc1ccccc1OCCSc1nc2ccc(NC(=O)c3ccco3)cc2s1`, “inactive”; that for `CC(=O)Nc1ccc(S(=O)(=O)N2N=NC3C2C2CC4C3(CN(C(=O)OC(C)(C)C)S4(=O)=O)O2)cc1` (stereo not given), “inactive”. The result for `COC(=O)c1ccccc1NC(=O)c1ccc(C#N)cc1` reads “inactive”. `CCOc1ccc(Br)cc1CSC(=N)N`: the Potency was 20.6 µM (active). The result for `O=C(NC(c1ccco1)c1cc(Cl)c2cccnc2c1O)c1ccccc1` (stereo not given) reads “inactive”. The result for `CCCS(=O)(=O)N1CCC(n2c(C(F)(F)F)nc3cccnc32)CC1` reads “inactive”; that for `O=C1CN(Cc2ccccc2)S(=O)(=O)c2ccccc21`, “inactive”; that for `CCN(CC)CCC(c1ccc2c(c1)OCO2)c1c(OC)cc(OC)c2c(-c3ccccc3)cc(=O)oc12` (stereo not given), “inactive”.

`CCOc1ccc(CC(=O)NCCc2csc3nc(-c4ccccc4F)nn23)cc1`: the Potency entry is “inactive”. The result for `CCCN1CCC(=O)N(C(CSc2ccc(OC)cc2)Cc2ccccc2)CC1` (stereo not given) reads “inactive”; that for `COc1cccc(C2c3c(ncn(-c4cccc(Br)c4)c3=N)Oc3ccc4ccccc4c32)c1` (stereo not given), “inactive”.

`CCC(C)Nc1oc(-c2ccc(COc3ccc(Cl)cc3)o2)nc1C#N` (stereo not given): the Potency result is “inactive”. The result for `O=C(O)C1CC=CC2CCN(C3CCCCC3)C(=O)C21` (stereo not given) reads “inactive”. The result for `CCOC(=O)c1c(SCC(=O)Nc2cccc(C)c2C)nc(=O)[nH]c1C` reads “inactive”; that for `COCC(C)NCc1cc(Br)ccc1OC` (stereo not given), “inactive”; that for `COc1ccc(CN(Cc2ccccc2)C(=O)c2ccc(O)cc2)cc1COc1ccc(NC(C)=O)cc1`, “inactive”. The result for `CN(C)c1ccc(Nc2c3c4c(cccc4n(C)c2=O)C(=O)c2ccccc2-3)cc1` reads 14.6 µM (active); that for `O=C(NCc1nnc(C(=O)Nc2ccc(C(F)(F)F)cc2Cl)o1)c1ccccc1`, “inactive”.

On to `O=S1(=O)N=C(Oc2cccc(Br)c2)c2ccccc21`, for which the Potency entry is “inactive”.

As to `CCn1cc(/C=C2/SC(=S)NC2=O)c(C)n1`, the Potency is 18.4 µM (active). Consider `COc1cccc(C(=O)NC2CCN(C#N)CC2)c1`, for which the Potency result is “inactive”. `COc1ccc2c(CNCCc3ccccc3C)c(C(=O)O)n(Cc3ccccc3C)c2c1`: the Potency entry was “inactive”. For `O=C(Nc1nnc(S(=O)(=O)N2CCCc3ccccc32)s1)c1cccc(F)c1`, the Potency entry is “inactive”. `Cc1ccc(NS(=O)(=O)c2ccc(C(=O)NCCCN3CCOCC3)cc2)cc1`: the Potency result was “inactive”. `CC(=O)NC(c1cccs1)c1cc(Cl)c2cccnc2c1O` (stereo not given): the Potency result is “inactive”. As to `Cc1ccc(C(=O)NC2CCN(C#N)CC2)cc1`, the Potency entry is “inactive”. The result for `CNC(=O)c1ccsc1NC(=O)c1ccc(S(=O)(=O)N2CCc3ccccc32)cc1` reads “inactive”.

Take `CCOc1ccccc1NC(=O)CN1CCCN(Cc2cccc(Cl)c2)S1(=O)=O`: the Potency result was “inactive”. In the case of `COc1ccc(Br)cc1C1C2C=CCC(C)C2C(=O)N1Cc1ccccc1` (stereo not given), the Potency entry was “inactive”. The result for `O=[S+]([O-])(c1ccc(OC(F)(F)F)cc1)N1CCN([S+](=O)([O-])c2ccc3c(c2)OCCO3)CC1` reads “inactive”; that for `COC(=O)C(CC(C)C)NS(=O)(=O)c1cc(Br)ccc1Br` (stereo not given), “inactive”; that for `C=CC(=O)Nc1ccc(Nc2ccnc(Nc3ccc(N4CCN(C)CC4)cc3)n2)cc1`, 9.2 µM (active).

In the case of `COc1ccc(C2Nc3ccccc3C(=O)N2Cc2ccccc2)cc1COc1ccc(C(N)=O)cc1` (stereo not given), the Potency entry was “inactive”. The result for `Cn1nnnc1Sc1ncnc2scc(-c3ccccc3[N+](=O)[O-])c12` reads “inactive”. As to `CCN(CC)c1nc(C#N)nc(OC)n1`, the Potency result is “inactive”.

For `CCOc1cc(C2C(C(=O)Nc3ccc(OC)cc3)=C(C)Nc3nc(SC)nn32)ccc1O` (stereo not given), the Potency entry was “inactive”. The result for `CN(C)c1ccc(C(=O)NCC(=O)OC(C(=O)Nc2cc(C(F)(F)F)ccc2Cl)c2ccccc2)cc1` (stereo not given) reads “inactive”; that for `CC[n+]1cc(C)ccc1/C=C/c1ccc(N(C)C)cc1`, 9.2 µM (active); that for `Cc1ccc(S(=O)(=O)N2CCN(c3nc(-n4cnc5ccccc54)nc4ccccc34)CC2)cc1`, “inactive”. The result for `CC1CCCCN1CC(=O)N1CCCc2c1c(=O)oc1ccc(OCc3ccccc3)cc21` (stereo not given) reads “inactive”; that for `COC(=O)c1ccc(OC)c(Cn2c(=O)n(Cc3ccccc3)c(=O)c3c2c2cc(OC)ccc2n3C)c1`, “inactive”; that for `CCN1C(=O)c2ccccc2Sc2ccc(NC(=O)Cc3ccc(OC)cc3)cc21`, “inactive”. The result for `COc1ccc(C(=O)N(Cc2ccccc2)Cc2ccc(OC)c(COc3ccc(NC(C)=O)cc3)c2)c(O)c1` reads “inactive”. As for `CCN1/C(=C/C(=S)Nc2ccccc2)Sc2ccccc21`, the Potency was 16.4 µM (active).

In the case of `Cc1ccc(Nc2c(-c3ccc(N(C)C)cc3)nc3nc[nH]n23)cc1`, the Potency entry is “inactive”. The result for `OC[C@@H]1O[C@H](n2cnc3c(SCc4ccccc4)ncnc32)[C@H](O)[C@H]1O` reads “inactive”; that for `Cc1cc2c(s1)c1cnn(Cc3c(F)cccc3Cl)c(=O)c1n2C`, “inactive”. Take `O=C1CCCC2=C1[C@@]1(CCC(c3ccccc3)C1)N=C(Nc1nc3ccccc3o1)N2` (stereo not given in full): the Potency entry was “inactive”. For the molecule `CC(C)c1ccc(NC(=O)Cn2c3ncccc3c(=O)n2-c2ccccc2)cc1`, the Potency result is “inactive”. The result for `Cc1ccc(CNc2ncnc3cc(-c4ccc5c(c4)OCO5)ccc23)o1` reads “inactive”; that for `COc1ccc(C2Nc3ccccc3C(=O)N2Cc2ccco2)cc1COc1cccc(NC(C)=O)c1` (stereo not given), “inactive”; that for `COc1ccc(C2Nc3cccc(OC)c3C(=O)N2Cc2ccccc2)cc1COc1ccc(NC(C)=O)cc1` (stereo not given), “inactive”. The result for `Cc1cc2nc(NC(=O)c3ccc(S(=O)(=O)N4CCOCC4)cc3)sc2cc1C` reads “inactive”; that for `COc1ccc(C2Nc3ccccc3C(=O)N2Cc2ccc(CNC(=O)CO)cc2)cc1COc1ccc(NC(C)=O)cc1` (stereo not given), “inactive”; that for `O=C1C2C(c3ccccc3)CC=CC2C(c2ccoc2)N1Cc1ccccc1` (stereo not given), “inactive”.

In the case of `O=C1NS(=O)(=O)c2ccccc21`, the Potency entry was “inactive”. The result for `CC1(C)CCc2cc(S(=O)(=O)N3CCN(c4nc(-c5cccs5)nc5ccccc45)CC3)ccc2O1` reads “inactive”; that for `N#Cc1nc(NCc2ccc(Cl)c(Cl)c2)c2ncn(CCCO)c2n1`, “inactive”; that for `COc1cccc(OC2=NS(=O)(=O)c3ccccc32)c1`, “inactive”.

Take `N#CN1CCC(NS(=O)(=O)c2cccc(F)c2)C1` (stereo not given): the Potency result was “inactive”. The result for `CCN(CC)/[N+]([O-])=N/Oc1cc(O/[N+]([O-])=N/N2CCCC2CO)c([N+](=O)[O-])cc1[N+](=O)[O-]` (stereo not given) reads “inactive”; that for `N#Cc1ccc(OC2=NS(=O)(=O)c3ccccc32)cc1`, “inactive”. The result for `COc1ccc(CCn2c3c(c(=O)[nH]c2=S)CN(C(C)C)CN3)cc1OC` reads “inactive”. The result for `CCOC(=O)CC1C(=O)NCCN1c1nc2c(C)cccn2c(=O)c1/C=C1\SC(=S)N(C(C)CC)C1=O` (stereo not given) reads 20.6 µM (active); that for `CCc1ccccc1NC(=O)N1CCN(C(=O)c2nsc3ccccc23)CC1`, “inactive”; that for `COc1ccc2c(c1OC)C(=O)OC2Nc1nc(-c2ccccc2)cs1` (stereo not given), 20.6 µM (active).

On to `NS(=O)(=O)c1ccc2nc(NC(=O)COc3ccccc3)sc2c1`, for which the Potency entry was “inactive”. Regarding `Cc1c(N=Nc2ccc(N(C)C)cc2)c(=O)n(-c2ccccc2)n1C`, the Potency was 18.4 µM (active). `O=C(Nc1nc2ccc([N+](=O)[O-])cc2s1)c1ccc(S(=O)(=O)N2CCCc3ccccc32)cc1`: the Potency was 9.2 µM (active). For `Cc1ccc(F)c(NC(=O)CCOc2ccccc2C)c1`, the Potency entry is “inactive”. Turning to `Cc1c(C)n(Cc2ccc(Cl)cc2)c2ccc(C(=O)NCCc3ccc(S(N)(=O)=O)cc3)cc12`, the Potency result is “inactive”. The result for `Cc1oc2c(c1C(=O)N1CCOCC1)C(=O)c1ccccc1C2=O` reads 16.4 µM (active); that for `CCOc1ccc(NC(=O)c2c(NCc3cccc(OC)c3OC)sc3c2CCC3)cc1`, “inactive”.

Turning to `CC(=O)OCC(NC(=O)C(Cc1ccccc1)NC(=O)OC(C)(C)C)C1OC(n2ccc(=O)[nH]c2=O)C(OC(C)=O)C1OC(C)=O` (stereo not given), the Potency result is “inactive”.

Take `COc1ccc(C2Nc3ccccc3C(=O)N2Cc2ccc(Cl)cc2)cc1COc1ccc(NC(C)=O)cc1` (stereo not given): the Potency entry was “inactive”. In the case of `CCCn1c2ccccc2c2cnn(CC(=O)N3CCCC(C(=O)OCC)C3)c(=O)c21` (stereo not given), the Potency entry is “inactive”. The result for `COc1cccc2c1C(=O)c1c(O)c3c(c(O)c1C2=O)CC(O)(C(C)=NNC(=O)c1ccc(Cl)c(Cl)c1)CC3OC1CC(N)C(O)C(C)O1` (stereo not given) reads 11.6 µM (active); that for `Cc1ccc(C(=O)Nc2nc(-c3ccccc3)ns2)cc1`, “inactive”. The result for `C=C1CCN(Cc2ccc(OC)cc2)S(=O)(=O)c2ccccc21` reads “inactive”; that for `COc1ccc(-c2nc(S(=O)(=O)c3ccccc3)c(N3CCCCC3)o2)cc1`, “inactive”.
